The record followed here is ChEMBL document CHEMBL3433997, “St. Jude Leishmania screening dataset” (2016).

Where “and” joins values, the source holds several entries; their conditions need not be identical. Identical values can stand only once.

One may read the inhibition as the relative decrease from the control value, in per cent.

What all share (format): functional
Test [1] deals with Solute carrier family 2, facilitated glucose transporter member 1 (Homo sapiens) (UniProt P11166). The experiment in a line: ST_JUDE_LEISH: Cytotoxicity at 2uM final concentration against transgenic Leishmania Mexicana promastigotes LmGLUT1 that are glucose transport deficient and complemented with the human glucose transporter GLUT1. Activity is measured by DNA content using SYBR green in vitro.
Sequence of Solute carrier family 2, facilitated glucose transporter member 1 (Homo sapiens) (P11166 whole entry): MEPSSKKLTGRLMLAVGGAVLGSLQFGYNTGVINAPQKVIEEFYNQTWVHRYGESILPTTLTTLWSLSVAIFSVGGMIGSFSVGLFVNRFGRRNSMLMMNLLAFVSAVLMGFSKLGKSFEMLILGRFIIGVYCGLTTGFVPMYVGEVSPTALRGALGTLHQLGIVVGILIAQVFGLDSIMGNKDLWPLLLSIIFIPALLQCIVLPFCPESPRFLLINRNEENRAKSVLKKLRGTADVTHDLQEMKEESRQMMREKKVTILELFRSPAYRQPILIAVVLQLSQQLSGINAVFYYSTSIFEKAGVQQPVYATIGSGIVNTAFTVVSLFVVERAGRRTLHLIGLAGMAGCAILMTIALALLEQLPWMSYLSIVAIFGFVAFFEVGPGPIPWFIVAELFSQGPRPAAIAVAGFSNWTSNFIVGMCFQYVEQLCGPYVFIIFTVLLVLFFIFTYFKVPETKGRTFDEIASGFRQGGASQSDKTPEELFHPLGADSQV

Test [2] addresses Hexose transporter 1 (Plasmodium falciparum) (UniProt O97467). The experiment in a line: ST_JUDE_LEISH: Cytotoxicity at 2uM final concentration against transgenic Leishmania Mexicana promastigotes LmPfHT that are glucose transport deficient and complemented with the Plasmodium falciparum hexose transporter. Activity is measured by DNA content using SYBR green in vitro.
The target of test [3] is Glucose transporter (Leishmania mexicana) (UniProt O61059). Description: ST_JUDE_LEISH: Cytotoxicity at 2uM final concentration against transgenic Leishmania Mexicana promastigotes LmGT2 that are glucose transport deficient and complemented with the L. Mexicana glucose transporter 2. Activity is measured by DNA content using SYBR green in vitro.

Consider `CC1CCN(CCCNc2ccc(C(=O)Nc3ccc(C(F)(F)F)cc3)cc2[N+](=O)[O-])CC1`, for which the inhibition in test [1] came to 4.71%; in test [2], 1.65%; in test [3], 5.07%.

With `O=C(Nc1cccc(-c2cccc(-c3nc4ccccc4[nH]3)c2)c1)NC1CC1c1ccccc1` (stereo not drawn), the inhibition was 6.53% and 2.58% in test [1]; 5.02% and 2.99% in test [2]; 5.79% and 7.12% in test [3].

Consider `NCC1CCCN1Cc1ccc(-c2ccc(-c3nc4cc(C(F)(F)F)ccc4[nH]3)cc2)cc1` (stereo not drawn), for which the inhibition in test [1] is 3.73%; in test [2], 1.2%; in test [3] it was 1.46%.

As for `CC1(C)[C@H]2CC[C@@H](CNc3nc(NCCc4c[nH]cn4)nc(NCc4cc(F)ccc4F)n3)[C@@H]1C2`, the figures for the inhibition in test [1], in test [2] and in test [3] were 4.07%, 0.62% and 1.36%, respectively.

For `Cc1cccc2nc(-c3ccc(-c4ccc(CN5CCN(c6ccncc6)CC5)cc4)cc3)[nH]c12`, the inhibition in test [1] stood at 33.3%; in test [2] it was 29.1%; in test [3], 13.4%.

Turning to `CC(C)N1CCC(N(Cc2ccc(-c3ccc(C(F)(F)F)cc3)cc2)C(=O)Cn2c(CCc3cccc(F)c3F)cc(=O)c3c2CCC3)CC1`, the inhibition in test [1] was determined as 3.12%; in test [2], 4.34%; in test [3] it was 5.2%.

On to `Cn1c2c(c3ccccc31)CN(CCC1(c3ccc(Cl)c(Cl)c3)CN(C(=O)c3ccccc3)CCO1)CC2` (stereo not drawn), for which the inhibition in test [1] was 2.15%; in test [2], 1.72%; in test [3], 2.38%.

`COc1ccccc1N1CCN(Cc2cc(C(C)C)c(C)cc2O)CC1`: the inhibition came to 3.59% in test [1], 6.3% in test [2] and 0.93% in test [3].

Turning to `Cc1n[nH]c2ccc(-c3ccc4nccc(N5CCC(N)CC5)c4c3)cc12`, the inhibition in test [1] was -2.13%; in test [2], -0.1%; in test [3] it was -3.17%.

For the compound `COc1ccc(CCN2CCC(NCc3cccc(N(C)C)c3)CC2)cc1`, the figures for the inhibition in test [1], in test [2] and in test [3] were -2.94%, 2.54% and -1.51%, respectively.

Regarding `Cc1cc(NCC(c2ccccc2)c2ccccc2)nc(NCc2ccc(C(F)(F)F)cc2)n1`, the inhibition turned out to be 5.66% in test [1], 6.13% in test [2] and 3.66% in test [3].

As to `O=C(CCc1cccnc1)Nc1cccc(-c2ccc(-c3nc4cc(C(F)(F)F)ccc4[nH]3)cc2)c1`, the results for the inhibition in test [1], in test [2] and in test [3] were 9.2%, 7.53% and 6.85%, respectively.

As for `Cc1cccc(C)c1N1CCN(C2CCC(NC(=O)c3cc4ccccc4[nH]3)CC2)CC1` (stereo not drawn), the figures for the inhibition in test [1], in test [2] and in test [3] were 1.58%, -0.69% and -0.14%, respectively.

Take `CC1(C)N=C(N)N=C(N)N1c1ccccc1`: the inhibition in test [1] came out at 3.26%; in test [2] it was 3.47%; in test [3] it was 1.32%.

In the case of `c1ccc(-c2ccc3c(Nc4ccc5[nH]ncc5c4)ccnc3c2)nc1`, the inhibition in test [1] amounted to 4.92%; in test [2], 4.75%; in test [3], 5.04%.

For `N#Cc1ccc2[nH]c(-c3ccccc3)nc2c1`, the inhibition in test [1] stood at 7.3%; in test [2], 6.06%; in test [3], 5.78%.
